Drawing on PubChem BioAssay AID1930 (Vanderbilt High Throughput Screening Facility, 2009), this text covers outcome for 4 compounds.

The structures appear in SMILES notation. Calls of active or inactive are those of the source. How the calls were made is not given here.

The experiment deals with Muscarinic acetylcholine receptor M2 (Homo sapiens) (UniProt P08172). The experiment can be described thus: hM2 allosteric modulation, ACh fold-shift, selectivity assay for M4 PAM project, cell-based, Gqi5 chimera, calcium (AID 1930). As to conditions: hM2/Gqi5 cells; series mostly up to 10 µM.
Sequence of Muscarinic acetylcholine receptor M2 (Homo sapiens) (P08172 whole entry, looked up): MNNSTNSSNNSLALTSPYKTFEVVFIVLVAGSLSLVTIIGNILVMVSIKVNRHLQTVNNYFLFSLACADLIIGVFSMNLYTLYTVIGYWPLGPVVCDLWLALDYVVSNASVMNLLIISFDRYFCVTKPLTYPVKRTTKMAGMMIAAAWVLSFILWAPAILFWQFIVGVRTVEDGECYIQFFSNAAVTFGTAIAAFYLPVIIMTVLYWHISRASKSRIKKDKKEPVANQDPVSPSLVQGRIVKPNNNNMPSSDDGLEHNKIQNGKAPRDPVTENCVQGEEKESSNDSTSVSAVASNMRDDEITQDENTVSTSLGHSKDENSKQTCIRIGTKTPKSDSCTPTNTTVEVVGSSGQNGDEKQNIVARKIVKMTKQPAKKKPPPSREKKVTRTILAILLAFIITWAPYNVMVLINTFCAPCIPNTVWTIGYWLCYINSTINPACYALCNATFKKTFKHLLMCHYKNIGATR
For the compound `Cc1cc(OCc2ccncc2)nc2sc(C(=O)NCc3cccc(F)c3F)c(N)c12`, the outcome was inactive.
Turning to `COc1ccc(CNC(=O)c2sc3nc(OCc4ccncc4)cc(C)c3c2N)cc1`, the result was inactive.
For `Cc1cc(OCCN2CCOCC2)nc2sc(C(=O)NC(C)(C)C)c(N)c12`, the outcome was inactive.
In the case of `Cc1cc(OCc2ccncc2)nc2sc(C(=O)NCc3cc(F)ccc3F)c(N)c12`, the outcome was inactive.
